The panel holds about 79,000 compounds, 15% with a hit somewhere; the sample as a whole holds those more often. A number with no mark means an inactive call. Activity calls are given as the source filed them. Rule as the data show it: active = growth inhibition above about 70%; inactive = the rest.

A short description of test [1]: NCI Yeast Anticancer Drug Screen. Data for the rad50 strain (AID 155).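 Also: 0% = growth of vehicle-only cultures of the same strain.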 The settings on record: S. cerevisiae rad50 strain growth inhibition, active compounds read high. A digest of the protocol: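 Inhibition values express reduced yeast growth in compound-treated cultures relative to vehicle-treated controls.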
The nature of test [2]: NCI Yeast Anticancer Drug Screen. Data for the mec2-1 strain (AID 157). Particulars: S. cerevisiae mec2-1 strain, active compounds read high. The gist of the method: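 Test agents were screened against the mec2-1 yeast strain, with defined DNA repair or cell cycle alteration. Growth was scored as inhibition against vehicle-only controls.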
Test [3] in a line: NCI Yeast Anticancer Drug Screen. Data for the sgs1 mgt1 strain (AID 161).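 Also: 0% = growth of cultures given vehicle only.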 The settings on record: S. cerevisiae sgs1 mgt1 strain, active compounds read high. The gist of the method: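 Inhibition of yeast growth, normalised to vehicle-treated controls, is reported for a strain bearing genetic alterations in DNA damage repair.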
Test [4] can be described thus: NCI Yeast Anticancer Drug Screen. Data for the cln2 rad14 strain (AID 165).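 Also: 0% = growth equal to vehicle treated cultures.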 Particulars: S. cerevisiae cln2 rad14 strain, active compounds read high. A digest of the protocol: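 Growth of compound-exposed yeast (cln2 rad14 genotype) measured and expressed as inhibition relative to vehicle.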
A short description of test [5]: NCI Yeast Anticancer Drug Screen. Data for the bub3 strain (AID 167). Particulars: S. cerevisiae bub3 mutant strain, active compounds read high. A digest of the protocol:
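Steps: expose the mutant yeast strain to compound; grow alongside vehicle-treated cultures; measure growth; express inhibition against the vehicle cultures.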

Test [6] can be described thus: NCI Yeast Anticancer Drug Screen. Data for the mlh1 rad18 strain (AID 175). The settings on record: S. cerevisiae mlh1 rad18 strain growth inhibition, active compounds read high. A digest of the protocol:
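In this whole-cell yeast screen, a strain with altered DNA damage repair is challenged with compound, and its growth is measured against matched vehicle-treated controls.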

[7] abbreviates: at 5.0 µM (retest, dose inferred, filed as 0.5).
The mark [8] stands for this setting: at 50.0 µM (retest, dose inferred, filed as 5.0).

Consider `NCCOB(c1ccccc1)c1ccccc1`, for which the growth inhibition in test [1] (setting [7]) is 12%; in test [1] (setting [8]), 99% (active); in test [1] (at 50.0 µM) it was 53.1%; in test [2] (setting [7]), 0%; in test [2] (setting [8]) it was 99% (active); in test [2] (at 50.0 µM), 54.2%. The growth inhibition in test [3] (setting [7]) is 3%; in test [3] (setting [8]) it was 99% (active); in test [3] (at 50.0 µM), 50.5%; in test [4] (setting [7]), 8%; in test [4] (setting [8]), 99% (active); in test [4] (at 50.0 µM) it was 99% (active). For the same molecule, the growth inhibition was 1% in test [5] (setting [7]); 99% (active) in test [5] (setting [8]); 99.3% (active) in test [5] (at 50.0 µM); 5% in test [6] (setting [7]); 99% (active) in test [6] (setting [8]); 51.3% in test [6] (at 50.0 µM).

Take `Cc1ccc2c(c1)NC(=O)C(N=[N+]=[N-])(c1ccccc1)C2=O` (configuration not stated): the growth inhibition in test [1] (setting [7]) was -25%; in test [1] (setting [8]), 97% (active); in test [1] (at 50.0 µM), 89.8% (active); in test [2] (setting [7]), -2%; in test [2] (setting [8]) it was 93% (active); in test [2] (at 50.0 µM) it was 91.3% (active). Moreover, the growth inhibition in test [3] (setting [7]) was -1%; in test [3] (setting [8]), 97% (active); in test [3] (at 50.0 µM), 90.2% (active); in test [4] (setting [7]) it was 10%; in test [4] (setting [8]), 71% (active); in test [4] (at 50.0 µM), 91.3% (active). For the same molecule, the growth inhibition is -7% in test [5] (setting [7]); 98% (active) in test [5] (setting [8]); 92.3% (active) in test [5] (at 50.0 µM); -4% in test [6] (setting [7]); 98% (active) in test [6] (setting [8]); 70.4% (active) in test [6] (at 50.0 µM).

For `[O-][n+]1c2c(cc3ccccc31)Cc1ccccc1-2`, the growth inhibition was 2% in test [1] (setting [7]); 31% in test [1] (setting [8]); 21.7% in test [1] (at 50.0 µM); 3% in test [2] (setting [7]); 19% in test [2] (setting [8]); 35% in test [2] (at 50.0 µM). In addition, the growth inhibition was -3% in test [3] (setting [7]); 5% in test [3] (setting [8]); -22.6% in test [3] (at 50.0 µM); 4% in test [4] (setting [7]); 3% in test [4] (setting [8]); 20.4% in test [4] (at 50.0 µM). Besides, the growth inhibition in test [5] (setting [7]) is 7%; in test [5] (setting [8]), 29%; in test [5] (at 50.0 µM), 24.4%; in test [6] (setting [7]) it was 3%; in test [6] (setting [8]) it was 20%; in test [6] (at 50.0 µM), 30.7%.

`CCOc1ccc2c(c1)[n+]([O-])c(-c1ccc([N+](=O)[O-])cc1)c(N)[n+]2[O-]`: the growth inhibition was 22% in test [1] (setting [7]); 82% (active) in test [1] (setting [8]); 95% (active) in test [1] (at 50.0 µM); 41% in test [2] (setting [7]); 90% (active) in test [2] (setting [8]); 80.5% (active) in test [2] (at 50.0 µM). For the same molecule, the growth inhibition in test [3] (setting [7]) is 38%; in test [3] (setting [8]) it was 96% (active); in test [3] (at 50.0 µM), 96% (active); in test [4] (setting [7]) it was 21%; in test [4] (setting [8]) it was 76% (active); in test [4] (at 50.0 µM) it was 94.3% (active). Further, the growth inhibition is 65% in test [5] (setting [7]); 94% (active) in test [5] (setting [8]); 96% (active) in test [5] (at 50.0 µM); 56% in test [6] (setting [7]); 93% (active) in test [6] (setting [8]); 97.4% (active) in test [6] (at 50.0 µM).

Regarding `O=C1C=CC(=O)c2nc3c(nc21)[nH]c1ccccc13`, the growth inhibition in test [1] (setting [7]) is -9%; in test [1] (setting [8]), 91% (active); in test [1] (at 50.0 µM), 95.7% (active); in test [2] (setting [7]), -12%; in test [2] (setting [8]), 94% (active); in test [2] (at 50.0 µM) it was 95.4% (active). For the same molecule, the growth inhibition in test [3] (setting [7]) was -23%; in test [3] (setting [8]), 95% (active); in test [3] (at 50.0 µM) it was 94.7% (active); in test [4] (setting [7]), -20%; in test [4] (setting [8]), 94% (active); in test [4] (at 50.0 µM), 93.5% (active). The growth inhibition is -41% in test [5] (setting [7]); 93% (active) in test [5] (setting [8]); 91.4% (active) in test [5] (at 50.0 µM); -44% in test [6] (setting [7]); 92% (active) in test [6] (setting [8]); 95.5% (active) in test [6] (at 50.0 µM).

As for `OC1(c2ccc(Br)cc2)C2CCCCC2C2CCCCC21` (configuration not stated), the growth inhibition in test [1] (setting [7]) was 36%; in test [1] (setting [8]) it was 92% (active); in test [1] (at 50.0 µM) it was 98% (active); in test [2] (setting [7]) it was 7%; in test [2] (setting [8]) it was 95% (active); in test [2] (at 50.0 µM), 98.5% (active). Moreover, the growth inhibition in test [3] (setting [7]) was 18%; in test [3] (setting [8]), 95% (active); in test [3] (at 50.0 µM), 98.3% (active); in test [4] (setting [7]) it was -4%; in test [4] (setting [8]), 92% (active); in test [4] (at 50.0 µM), 97.7% (active). For the same molecule, the growth inhibition is 7% in test [5] (setting [7]); 93% (active) in test [5] (setting [8]); 98.4% (active) in test [5] (at 50.0 µM); 10% in test [6] (setting [7]); 95% (active) in test [6] (setting [8]); 98.2% (active) in test [6] (at 50.0 µM).

Take `COc1ccc(C2c3cc4c(cc3OC(O)C2C)OCO4)cc1` (configuration not stated): the growth inhibition in test [1] (setting [7]) is -3%; in test [1] (setting [8]), 69%; in test [1] (at 50.0 µM), 96.8% (active); in test [2] (setting [7]), -6%; in test [2] (setting [8]) it was 49%; in test [2] (at 50.0 µM), 93.5% (active). Also, the growth inhibition in test [3] (setting [7]) is -2%; in test [3] (setting [8]) it was 78% (active); in test [3] (at 50.0 µM), 98.3% (active); in test [4] (setting [7]) it was -2%; in test [4] (setting [8]) it was 42%; in test [4] (at 50.0 µM) it was 95.3% (active). Further, the growth inhibition in test [5] (setting [7]) was -2%; in test [5] (setting [8]) it was 67%; in test [5] (at 50.0 µM), 97% (active); in test [6] (setting [7]), -1%; in test [6] (setting [8]), 74% (active); in test [6] (at 50.0 µM) it was 97.5% (active).

Consider `C=C1C(C2(C)C(OC(C)=O)CC(=O)OC(C)(COC(C)=O)C2CC(=O)OC)C(OC=O)C(OC(=O)C(O)C(C)CC)C2(C)C(c3ccoc3)CC(=O)C12O` (configuration not stated), for which the growth inhibition in test [1] (setting [7]) was -15%; in test [1] (setting [8]), -28%; in test [1] (at 50.0 µM) it was 76.9% (active); in test [2] (setting [7]), -5%; in test [2] (setting [8]), -16%; in test [2] (at 50.0 µM) it was 68.7%. Also, the growth inhibition in test [3] (setting [7]) is 4%; in test [3] (setting [8]), -32%; in test [3] (at 50.0 µM), 57.5%; in test [4] (setting [7]) it was -6%; in test [4] (setting [8]) it was 0%; in test [4] (at 50.0 µM), 81.5% (active). The growth inhibition was -36% in test [5] (setting [7]); -23% in test [5] (setting [8]); 79.8% (active) in test [5] (at 50.0 µM); -2% in test [6] (setting [7]); -53% in test [6] (setting [8]); 90% (active) in test [6] (at 50.0 µM).

For `c1ccc2nc(C[n+]3cccc4ccccc43)ccc2c1`, the growth inhibition in test [1] (setting [7]) was 86% (active); in test [1] (setting [8]), 99% (active); in test [1] (at 50.0 µM), 97.5% (active); in test [2] (setting [7]), 73% (active); in test [2] (setting [8]) it was 99% (active); in test [2] (at 50.0 µM) it was 97.8% (active). The growth inhibition is 70% (active) in test [3] (setting [7]); 97% (active) in test [3] (setting [8]); 58.4% in test [3] (at 50.0 µM); 72% (active) in test [4] (setting [7]); 99% (active) in test [4] (setting [8]); 80% (active) in test [4] (at 50.0 µM). Besides, the growth inhibition in test [5] (setting [7]) was 64%; in test [5] (setting [8]), 98% (active); in test [5] (at 50.0 µM), 97.9% (active); in test [6] (setting [7]), 73% (active); in test [6] (setting [8]), 98% (active); in test [6] (at 50.0 µM), 97.1% (active).
